Laboratory results: ChEMBL document CHEMBL1961873, “Compounds: GSK PKIS; Assays: Nanosyn kinase panel” (2012)

How the values were obtained:
[1] = molecular target: RAC-alpha serine/threonine-protein kinase (Homo sapiens) (UniProt P31749); conditions: at 0.1 µM
[2] = molecular target: RAC-alpha serine/threonine-protein kinase (Homo sapiens) (UniProt P31749); conditions: at 1 µM
[3] = molecular target: RAC-beta serine/threonine-protein kinase (Homo sapiens) (UniProt P31751); conditions: at 0.1 µM
[4] = molecular target: RAC-beta serine/threonine-protein kinase (Homo sapiens) (UniProt P31751); conditions: at 1 µM
[5] = molecular target: RAC-gamma serine/threonine-protein kinase (Homo sapiens) (UniProt Q9Y243); conditions: at 0.1 µM
[6] = molecular target: RAC-gamma serine/threonine-protein kinase (Homo sapiens) (UniProt Q9Y243); conditions: at 1 µM
[7] = molecular target: G protein-coupled receptor kinase 6 (Homo sapiens) (UniProt P43250); conditions: at 0.1 µM
[8] = molecular target: G protein-coupled receptor kinase 6 (Homo sapiens) (UniProt P43250); conditions: at 1 µM
[9] = molecular target: T1, Rhodopsin kinase GRK7 (Homo sapiens) (UniProt Q8WTQ7); conditions: at 0.1 µM
T1 sequence (whole entry): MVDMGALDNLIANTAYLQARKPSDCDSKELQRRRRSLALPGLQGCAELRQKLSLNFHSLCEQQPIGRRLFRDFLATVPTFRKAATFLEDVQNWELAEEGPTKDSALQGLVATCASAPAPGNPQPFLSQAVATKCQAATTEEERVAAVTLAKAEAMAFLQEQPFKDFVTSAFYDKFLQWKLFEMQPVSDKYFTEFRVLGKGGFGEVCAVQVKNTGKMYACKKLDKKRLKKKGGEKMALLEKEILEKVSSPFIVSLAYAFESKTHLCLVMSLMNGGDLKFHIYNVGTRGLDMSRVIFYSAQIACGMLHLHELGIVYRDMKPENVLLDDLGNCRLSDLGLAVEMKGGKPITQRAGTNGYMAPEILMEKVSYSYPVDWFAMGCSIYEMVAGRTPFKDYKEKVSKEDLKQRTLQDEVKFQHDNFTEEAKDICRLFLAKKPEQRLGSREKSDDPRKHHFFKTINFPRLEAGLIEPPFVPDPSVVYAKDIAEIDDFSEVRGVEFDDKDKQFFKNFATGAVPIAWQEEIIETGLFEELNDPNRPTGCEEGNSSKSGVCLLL

[10] = molecular target: T1, Rhodopsin kinase GRK7 (Homo sapiens); conditions: at 1 µM

Chain of G protein-coupled receptor kinase 6 (Homo sapiens) (P43250 whole entry, looked up): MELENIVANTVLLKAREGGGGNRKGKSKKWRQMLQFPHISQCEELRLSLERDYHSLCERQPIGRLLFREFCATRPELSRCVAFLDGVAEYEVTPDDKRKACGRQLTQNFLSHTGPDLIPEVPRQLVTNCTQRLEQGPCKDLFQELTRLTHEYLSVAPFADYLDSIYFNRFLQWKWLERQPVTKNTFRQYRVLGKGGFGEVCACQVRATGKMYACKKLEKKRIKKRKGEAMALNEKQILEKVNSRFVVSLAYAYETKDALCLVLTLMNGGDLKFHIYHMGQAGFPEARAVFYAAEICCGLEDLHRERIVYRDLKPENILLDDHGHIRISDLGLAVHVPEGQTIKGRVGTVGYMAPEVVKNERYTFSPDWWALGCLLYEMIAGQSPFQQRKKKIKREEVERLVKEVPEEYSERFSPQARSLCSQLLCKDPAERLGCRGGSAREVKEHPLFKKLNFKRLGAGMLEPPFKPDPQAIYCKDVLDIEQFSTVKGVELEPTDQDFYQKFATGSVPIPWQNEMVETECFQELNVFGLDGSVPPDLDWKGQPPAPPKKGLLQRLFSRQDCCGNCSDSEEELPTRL
Chain of RAC-beta serine/threonine-protein kinase (Homo sapiens) (P31751 whole entry): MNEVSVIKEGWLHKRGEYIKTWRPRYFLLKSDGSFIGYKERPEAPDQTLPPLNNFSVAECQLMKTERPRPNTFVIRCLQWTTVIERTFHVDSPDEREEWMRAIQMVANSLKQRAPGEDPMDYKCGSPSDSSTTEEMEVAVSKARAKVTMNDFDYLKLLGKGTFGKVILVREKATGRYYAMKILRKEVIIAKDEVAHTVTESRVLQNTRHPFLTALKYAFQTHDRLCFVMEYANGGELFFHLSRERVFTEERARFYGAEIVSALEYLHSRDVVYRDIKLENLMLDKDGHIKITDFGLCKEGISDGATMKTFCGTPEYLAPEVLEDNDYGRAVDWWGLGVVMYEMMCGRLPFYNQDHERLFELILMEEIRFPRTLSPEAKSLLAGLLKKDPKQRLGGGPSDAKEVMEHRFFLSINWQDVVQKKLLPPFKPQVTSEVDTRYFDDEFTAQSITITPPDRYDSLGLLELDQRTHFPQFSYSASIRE
Chain of RAC-alpha serine/threonine-protein kinase (Homo sapiens) (P31749 whole entry): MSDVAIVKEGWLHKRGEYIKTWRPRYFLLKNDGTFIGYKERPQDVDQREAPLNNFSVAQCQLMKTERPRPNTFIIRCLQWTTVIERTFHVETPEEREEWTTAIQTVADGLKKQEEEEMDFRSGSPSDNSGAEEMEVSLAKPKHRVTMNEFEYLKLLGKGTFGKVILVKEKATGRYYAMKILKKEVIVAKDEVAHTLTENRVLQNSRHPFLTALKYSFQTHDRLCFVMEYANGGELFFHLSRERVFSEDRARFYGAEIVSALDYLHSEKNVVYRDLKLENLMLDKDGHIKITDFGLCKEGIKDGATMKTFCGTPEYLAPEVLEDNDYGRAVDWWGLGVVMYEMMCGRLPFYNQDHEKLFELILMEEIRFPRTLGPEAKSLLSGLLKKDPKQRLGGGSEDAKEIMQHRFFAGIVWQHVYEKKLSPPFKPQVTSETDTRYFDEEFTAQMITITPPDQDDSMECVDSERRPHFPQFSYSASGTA
Chain of RAC-gamma serine/threonine-protein kinase (Homo sapiens) (Q9Y243 whole entry): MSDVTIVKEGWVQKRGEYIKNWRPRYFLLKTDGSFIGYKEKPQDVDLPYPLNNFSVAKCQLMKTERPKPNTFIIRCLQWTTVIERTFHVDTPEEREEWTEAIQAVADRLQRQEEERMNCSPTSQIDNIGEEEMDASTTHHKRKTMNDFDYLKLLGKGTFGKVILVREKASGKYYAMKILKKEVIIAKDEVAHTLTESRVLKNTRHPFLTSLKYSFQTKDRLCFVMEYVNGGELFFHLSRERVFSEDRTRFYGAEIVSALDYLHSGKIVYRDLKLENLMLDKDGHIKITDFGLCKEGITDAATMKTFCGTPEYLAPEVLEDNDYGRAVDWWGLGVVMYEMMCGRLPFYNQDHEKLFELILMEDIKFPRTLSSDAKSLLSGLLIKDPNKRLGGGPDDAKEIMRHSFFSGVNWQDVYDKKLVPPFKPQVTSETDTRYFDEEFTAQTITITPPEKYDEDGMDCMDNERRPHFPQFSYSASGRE

| SMILES | inhibition [1] | inhibition [2] | inhibition [3] | inhibition [4] | inhibition [5] | inhibition [6] | inhibition [7] | inhibition [8] | inhibition [9] | inhibition [10] |
| --- | --- | --- | --- | --- | --- | --- | --- | --- | --- | --- |
| Cc1cccc(-c2n[nH]cc2-c2ccc3ncccc3n2)n1 | -0.73% | 0.02% | 0.56% | -0.22% | 2.42% | 2.13% | 0.46% | 3.16% | -0.51% | 5.08% |
| NCc1ccc(-c2nc(-c3ccc(Cl)c(O)c3)c(-c3ccncc3)[nH]2)cc1 | 0.06% | 0.47% | -1.18% | -0.26% | -0.23% | 0.68% | -0.28% | -0.98% | -2.26% | 2.84% |
| NS(=O)(=O)c1cccc(-c2ccc3c(NC(=O)C4CC4)n[nH]c3c2)c1 | -2.14% | -1.44% | -4.21% | -1.31% | -1.31% | -2.99% | 1.43% | 2.82% | -7.07% | -0.65% |
| CCCN1CCC(Oc2cc(Nc3nc(Nc4cccc(F)c4C(N)=O)c4cc[nH]c4n3)c(OC)cc2Cl)CC1 | 0.07% | 1.83% | 1.14% | 2.04% | 1.42% | 1.06% | 1.2% | 1.87% | 3.39% | 7.39% |
| COc1cc(C=NNc2ncnc3c2cnn3-c2ccccc2)ccc1O | 0.7% | -1.12% | 2.4% | -2.91% | 1.08% | -1.19% | 1.52% | -6.34% | -0.04% | -4.38% |
| Cc1nnc(-c2ccc(C)c(-c3ccc(C(=O)Nc4cccc(C#N)c4)cc3)c2)o1 | 0.44% | 0.29% | 0.76% | 0.57% | 1.16% | 1.22% | 2.81% | 3.91% | 2.5% | 7.22% |
| O=C1NC(=O)C(c2cccc(Cl)c2)=C1Nc1ccc(O)c(Cl)c1 | 0.39% | 1.25% | 0.32% | -0.16% | 0.98% | 0.23% | 2.15% | 1% | 0.66% | 6.41% |
| COc1ccc(COc2ccc(Cc3cnc(N)nc3N)cc2OC)cc1 | 0.82% | -0.15% | 0.33% | -0.17% | 0.61% | 0.93% | -3% | -5.27% | 11% | -7.03% |
| CC1=C(C(=O)Nc2ccc3[nH]ncc3c2)C(c2ccc(F)cc2)NC(=O)N1 (stereo not given) | -0.22% | 0.8% | 0.33% | 1.45% | 0.5% | 2.79% | 5.16% | 7.3% | 2.44% | 6.49% |
| c1cnn2ncc(-c3ccnc(Nc4ccc5c(c4)OCCO5)n3)c2c1 | 0.86% | 0.95% | 2.29% | 1.47% | 1.09% | 2.1% | 7.21% | 4.01% | 4.35% | 2.89% |
| COc1cc2ncn(-c3cc(OCc4ccccc4Cl)c(C(N)=O)s3)c2cc1OC | -1.2% | -0.21% | -0.21% | 0.92% | 1.15% | -1.17% | 2.37% | 5.7% | -0.82% | 9.44% |
| COc1ccc2cc(-c3c(-c4ccncc4)nc(-c4ccc([S+](C)[O-])cc4)n3C)ccc2c1 (stereo not given) | 1% | 0.09% | 1.34% | 1.69% | 1.23% | 0.72% | -3.74% | -0.39% | 2.62% | 2.42% |
| CCN1CCC(CC(=O)Nc2n[nH]c3nc(-c4cccs4)c(Br)cc23)CC1 | -2.05% | -0.11% | -3.94% | -1.99% | -2.82% | 2.59% | -0.66% | -2.54% | -7.57% | -4.43% |
| CCn1c(-c2nonc2N)nc2cncc(C(=O)N3CCNCC3)c21 | 0.91% | 2.57% | 2.91% | 2.21% | 2.05% | 5.1% | 6.32% | 9.53% | 7.48% | 9.01% |
| CS(=O)(=O)Nc1ccc(N/C=C2\C(=O)Nc3ccccc32)cc1 | -2.28% | -2.1% | -3.92% | -2.28% | -3.25% | 1.91% | -1.94% | 0.5% | -1.39% | -5.45% |
| Nc1ncnc2occ(-c3ccc(NC(=O)Nc4cccc(C(F)(F)F)c4)cc3)c12 | 1.53% | 0.96% | 1.75% | 2.15% | 0.73% | 2.7% | 2.54% | 0.47% | 8.48% | 4.95% |
| CCCN1CCC=C(c2ccc(Nc3nc(Nc4ccccc4C(N)=O)c4cc[nH]c4n3)c(C)c2)C1 | 0.97% | 1.22% | 1.3% | 1.5% | -0.2% | 5.51% | 6.79% | 31.4% | 11.2% | 20.5% |

| SMILES | inhibition [1] | inhibition [2] | inhibition [3] | inhibition [4] | inhibition [5] | inhibition [6] | inhibition [7] | inhibition [8] | inhibition [9] | inhibition [10] |
| --- | --- | --- | --- | --- | --- | --- | --- | --- | --- | --- |
| COc1ccc(-c2nn3ncccc3c2-c2ccnc(Nc3ccc(Cl)c(C(F)(F)F)c3)n2)cc1 | 0.26% | 0.27% | 1.16% | 0.96% | 3.64% | -0.03% | 6.26% | 9.79% | 4.07% | 8.67% |
| O=C1Nc2ccc(C(=O)c3ccco3)cc2C1=Cc1cc(Cl)c(O)c(Cl)c1 | 0.57% | 1.08% | 1.49% | 0.98% | 1.75% | 0.62% | 29.7% | 79.6% | 30.6% | 54.8% |
| COc1cc(C)c(NC(=O)CN(C)C)cc1Nc1nc(Nc2cccc(F)c2C(N)=O)c2cc[nH]c2n1 | 1.35% | 0.96% | 0.81% | 1.17% | 0.86% | 1.72% | 12.9% | 51.2% | 8.5% | 28.1% |
| CCn1c(-c2nonc2N)nc2ccncc21 | 0.31% | 0.51% | 0.98% | 1.01% | -0.4% | -0.73% | 0.85% | -3.7% | 0.19% | 2.02% |
| COC(=O)Nc1nc2cc(Oc3cccc(NC(=O)Nc4cc(C(F)(F)F)ccc4F)c3)ccc2[nH]1 | 0.52% | 0.1% | -0.46% | -0.62% | 0.98% | 1.83% | 2.28% | 0.3% | -2.92% | 1.74% |
| CS(=O)(=O)CCNCc1ccc(-c2ccc3ncnc(Nc4ccc(OCc5ccccc5)c(Cl)c4)c3c2)o1 | -1% | -0.87% | 0.26% | 0.32% | -0.1% | -0.63% | 0.49% | 0.68% | 7.87% | -3.27% |
| COc1cccc(-n2ncc3c(N/N=C/c4cccc(F)c4)ncnc32)c1 | -2.98% | -3.97% | -2.03% | -2.75% | -1.82% | -1.99% | 3.44% | 0.12% | 1.93% | 10.3% |
| Cc1cc(O)cc(C)c1/C=C/c1cncc(-c2nn[nH]n2)c1 | -2.92% | -4.1% | -1.95% | -2.32% | -2.52% | -2.46% | 1.06% | 5.14% | 2.35% | 4.65% |
| CS(=O)(=O)CCNCc1nc(-c2ccc3ncnc(Nc4ccc(F)c(Cl)c4)c3c2)cs1 | 0.62% | -0.01% | 0.07% | 1.1% | 1.52% | -0.89% | 1.59% | 3.85% | 5.77% | -4.62% |
| O=C1NC(=O)C(c2ccc(Cl)cc2)=C1Nc1ccc(Cl)c(C(=O)O)c1 | -1.69% | -1.52% | -2.06% | -1.58% | -1.65% | -1.06% | 2.37% | -0.84% | -5.23% | -4.79% |
| CCn1c(-c2nonc2N)nc2c(C#CC(C)(C)O)nc(OC[C@@H](N)c3ccccc3)cc21 | 38.2% | 85.2% | 61.2% | 91.1% | 48.4% | 87.2% | -1.09% | -0.69% | -0.18% | 16.6% |
| Cc1ccc(C(=O)NC2CCCCC2)cc1-c1ccc(C(=O)NCC2CC2)cc1 | 0.04% | 0.76% | 1.52% | 1.72% | 2.01% | 0.64% | -0.29% | -3.25% | 2.64% | 6.92% |
| COc1ccc(-c2coc3ncnc(N)c23)cc1 | 0.76% | 0.76% | 2.07% | 1.94% | 0.3% | 2.05% | 1.34% | 1.56% | 3.57% | 9.28% |
| CCn1c(-c2nonc2N)nc2cnc(Oc3cccc(NC(=O)c4ccc(OCCN5CCOCC5)cc4)c3)cc21 | 1.6% | 7.87% | 2.69% | 7.74% | 2.01% | 7.9% | 6.32% | 9.42% | 1.38% | 9.5% |
| CCn1c(-c2nonc2N)nc2cncc(C(=O)N3CC[C@H](N)C3)c21 | 3.33% | 19.5% | 3.72% | 13.3% | 5.44% | 32.9% | 6.84% | 8.03% | 3.41% | 10.7% |
| CCc1cccc(NC(=O)Nc2ccc(Oc3ccc4nc(NC(=O)OC)[nH]c4c3)cc2)c1 | 1.36% | 0.06% | 1.23% | 1.45% | 2.78% | -0.71% | 2.37% | 2.68% | 4.8% | 15.6% |
| CS(=O)(=O)CCN(CC#N)Cc1ccc(-c2ccc3ncnc(Nc4ccc(OCc5cccc(F)c5)c(Cl)c4)c3c2)o1 | -1.63% | -3.32% | -3.4% | -2.91% | -3.18% | -0.79% | 0.99% | 3.25% | 6.9% | 2.37% |
